This assay concerns the target T1, SALL4 ZFC4 WT (HT-SELEX) (Mus musculus, UniProt Q8BX22 870-940).
T1 sequence: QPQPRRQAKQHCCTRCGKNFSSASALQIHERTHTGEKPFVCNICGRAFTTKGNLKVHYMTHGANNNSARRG
The experiment in a line: HT-SELEX; high values mean tight binding. The conditions noted are these: protein: recombinant; vector His6-GST; dsDNA, one strand shown. The procedure, abridged: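 A 100 µl reaction of 10 mM Tris–HCl pH 7.5, 50 mM NaCl, poly(dI-dC) and DTT held purified recombinant mouse SALL4 zinc finger cluster 4 (residues 870–940, 1 µg) and library DNA (1.5 µg first cycle, 200 ng later) for 10 min at room temperature. Complexes captured on Ni2+ beads were washed, PCR-amplified and reselected for up to 6 cycles, in triplicate, then MiSeq-sequenced and scanned for 6-mers. Binding signal is the read fraction of each canonical k-mer expressed as fold change over the initial random library.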
For the sequence ATGCTA, the binding signal is 1.28 ± 0.0551 fold-change vs cycle 0.
The same measure for GTATCA: 1.39 ± 0.0637 fold-change vs cycle 0; for TCTGCA: 0.609 ± 0.0257 fold-change vs cycle 0.
Next, CCTGTC: 0.437 ± 0.00717 fold-change vs cycle 0.
For AGCGTA, the binding signal came out at 0.55 ± 0.0304 fold-change vs cycle 0.
Turning to CGGTAG, the binding signal was 0.351 ± 0.018 fold-change vs cycle 0.
Take CCACAG: the binding signal was 0.371 ± 0.0258 fold-change vs cycle 0.
As for CTAAAG, the binding signal stood at 1.22 ± 0.0556 fold-change vs cycle 0.
With AAGAGT, the binding signal turned out to be 1.418 ± 0.0105 fold-change vs cycle 0.
GGGTCA: the binding signal worked out at 0.435 ± 0.0224 fold-change vs cycle 0.
As for AAGTAC, the binding signal came out at 1.23 ± 0.0679 fold-change vs cycle 0.
As for ACGTTA, the binding signal worked out at 1.26 ± 0.034 fold-change vs cycle 0.
Take GTTCCA: the binding signal was determined as 0.74 ± 0.03 fold-change vs cycle 0.
Next, GAGCTA: 0.677 ± 0.0225 fold-change vs cycle 0; ACCTTG: 0.8287 ± 0.00258 fold-change vs cycle 0.
CGTGGA: the binding signal was 0.351 ± 0.0215 fold-change vs cycle 0.
For ACAACC, the binding signal was 0.707 ± 0.0139 fold-change vs cycle 0.
Regarding ACCGAT, the binding signal amounted to 0.687 ± 0.0287 fold-change vs cycle 0.
Turning to CTCGAC, the binding signal turned out to be 0.348 ± 0.0179 fold-change vs cycle 0.
Regarding CCGAAG, the binding signal is 0.38 ± 0.0225 fold-change vs cycle 0.
With TAGTAA, the binding signal was 2.21 ± 0.0521 fold-change vs cycle 0.
Consider CAAGGA, for which the binding signal came to 0.866 ± 0.0298 fold-change vs cycle 0.
Turning to ATCCCC, the binding signal is 0.549 ± 0.0564 fold-change vs cycle 0.
CGAGAG: the binding signal was found to be 0.428 ± 0.0305 fold-change vs cycle 0.
For the sequence GACCAA, the binding signal was 0.62 ± 0.021 fold-change vs cycle 0.
Take TGTGAA: the binding signal came to 1.23 ± 0.0362 fold-change vs cycle 0.
With AGGGCA, the binding signal came out at 0.305 ± 0.031 fold-change vs cycle 0.
Next, AATCTC: 1.38 ± 0.0549 fold-change vs cycle 0; GTCCAC: 0.374 ± 0.044 fold-change vs cycle 0; GAATCA: 1.35 ± 0.0589 fold-change vs cycle 0.
Next, GTTCAA: 1.2 ± 0.0638 fold-change vs cycle 0.
The same measure for CCAAGA: 0.78 ± 0.0182 fold-change vs cycle 0.
As for GAACAC, the binding signal turned out to be 0.766 ± 0.0374 fold-change vs cycle 0.
With GTACTA, the binding signal turned out to be 1.24 ± 0.0382 fold-change vs cycle 0.
As for AAATTT, the binding signal came to 2.66 ± 0.248 fold-change vs cycle 0.
Take TAAAGA: the binding signal came out at 2.04 ± 0.114 fold-change vs cycle 0.
With ACTAGA, the binding signal was found to be 1.39 ± 0.0596 fold-change vs cycle 0.
For CTTGTC, the binding signal amounted to 0.741 ± 0.0177 fold-change vs cycle 0.
The same measure for ACGGTG: 0.355 ± 0.0186 fold-change vs cycle 0; for CCACTC: 0.468 ± 0.0131 fold-change vs cycle 0.

The values are drawn from article PMC9838217, “Structure of SALL4 zinc finger domain reveals link between AT-rich DNA binding and Okihiro syndrome”.
